Results filed as inconclusive are left out. Activity calls are given as the source filed them. How the source made its calls: active means hit-call score of the fitted dose curve at least 0.9, where 1 is the maximum; inconclusive means response in the unintended direction; inactive means score below 0.9.

Sequence of human Vitamin D Receptor (VDR), VDR (gene 7421) (P11473 whole entry, looked up, the tested form may be a part): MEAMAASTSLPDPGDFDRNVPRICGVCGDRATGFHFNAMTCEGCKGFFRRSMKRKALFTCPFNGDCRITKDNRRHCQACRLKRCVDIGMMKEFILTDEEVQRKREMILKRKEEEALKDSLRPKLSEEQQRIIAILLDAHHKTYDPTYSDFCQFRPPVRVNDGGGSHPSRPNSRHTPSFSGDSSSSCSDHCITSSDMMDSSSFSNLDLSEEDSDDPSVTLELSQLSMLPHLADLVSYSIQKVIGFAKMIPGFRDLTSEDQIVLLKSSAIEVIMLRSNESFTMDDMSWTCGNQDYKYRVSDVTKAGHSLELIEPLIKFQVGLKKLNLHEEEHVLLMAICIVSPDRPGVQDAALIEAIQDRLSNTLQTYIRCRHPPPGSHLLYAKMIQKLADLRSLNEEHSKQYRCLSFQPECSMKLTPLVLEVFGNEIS
Sequence of human Thyroid Receptor alpha (THRa1), THRA (gene 7067) (P10827 whole entry, looked up, the tested form may be a part): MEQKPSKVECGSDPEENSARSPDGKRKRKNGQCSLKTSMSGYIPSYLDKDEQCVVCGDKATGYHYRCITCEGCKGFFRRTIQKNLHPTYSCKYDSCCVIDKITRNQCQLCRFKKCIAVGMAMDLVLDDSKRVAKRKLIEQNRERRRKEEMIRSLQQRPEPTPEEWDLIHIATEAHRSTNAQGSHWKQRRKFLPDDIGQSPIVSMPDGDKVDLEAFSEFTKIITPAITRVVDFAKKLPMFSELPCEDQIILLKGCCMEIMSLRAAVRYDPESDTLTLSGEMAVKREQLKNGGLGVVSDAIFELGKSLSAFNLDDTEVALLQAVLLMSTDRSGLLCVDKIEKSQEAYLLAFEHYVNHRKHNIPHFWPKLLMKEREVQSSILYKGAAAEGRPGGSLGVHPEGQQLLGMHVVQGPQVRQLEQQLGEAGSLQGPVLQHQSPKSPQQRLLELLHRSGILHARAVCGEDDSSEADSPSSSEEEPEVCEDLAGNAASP
Sequence of human Retinoid X Receptor beta (RXRb), RXRB (gene 6257) (P28702 whole entry, looked up, the tested form may be a part): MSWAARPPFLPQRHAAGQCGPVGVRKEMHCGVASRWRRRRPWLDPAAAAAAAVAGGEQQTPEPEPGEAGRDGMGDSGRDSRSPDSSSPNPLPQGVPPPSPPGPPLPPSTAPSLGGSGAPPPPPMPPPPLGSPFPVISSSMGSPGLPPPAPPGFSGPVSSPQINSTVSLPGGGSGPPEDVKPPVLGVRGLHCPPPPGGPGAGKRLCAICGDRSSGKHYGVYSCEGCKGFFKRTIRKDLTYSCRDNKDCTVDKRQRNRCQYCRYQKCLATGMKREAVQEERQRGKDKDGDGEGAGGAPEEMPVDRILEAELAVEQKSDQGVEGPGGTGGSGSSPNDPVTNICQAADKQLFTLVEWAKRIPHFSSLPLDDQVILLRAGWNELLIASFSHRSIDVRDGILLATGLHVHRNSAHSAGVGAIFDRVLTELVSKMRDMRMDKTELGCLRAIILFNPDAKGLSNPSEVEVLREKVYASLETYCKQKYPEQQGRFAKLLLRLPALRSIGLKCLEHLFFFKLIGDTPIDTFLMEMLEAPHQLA
Sequence of Retinoic acid receptor RXR-alpha (Homo sapiens) (P19793 whole entry, looked up, the tested form may be a part): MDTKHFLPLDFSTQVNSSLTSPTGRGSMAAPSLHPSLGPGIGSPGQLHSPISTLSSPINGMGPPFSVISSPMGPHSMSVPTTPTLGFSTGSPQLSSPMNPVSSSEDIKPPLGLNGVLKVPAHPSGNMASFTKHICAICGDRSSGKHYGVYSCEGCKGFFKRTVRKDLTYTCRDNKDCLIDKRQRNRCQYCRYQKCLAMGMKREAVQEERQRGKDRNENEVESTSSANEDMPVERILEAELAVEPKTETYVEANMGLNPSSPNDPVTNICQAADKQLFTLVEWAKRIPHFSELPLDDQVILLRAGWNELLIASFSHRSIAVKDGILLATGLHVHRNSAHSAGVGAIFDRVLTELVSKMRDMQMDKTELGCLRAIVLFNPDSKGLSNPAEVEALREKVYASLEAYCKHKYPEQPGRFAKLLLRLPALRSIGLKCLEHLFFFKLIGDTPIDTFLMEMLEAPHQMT

One assay deals with Retinoic acid receptor RXR-alpha (Homo sapiens) (UniProt P19793). The assay can be described thus: ATG_RXRa_TRANS: Attagene TRANS-FACTORIAL HepG2 Assay for human Retinoid X Receptor alpha (RXRa) (AID 2283012). The procedure, abridged:
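HepG2 cells transiently transfected with GAL4-UAS reporter units and chimeric RXRa-Gal4 protein, treated 24 h. Reporter mRNA measured by RT-PCR, fluorescent labelling, HpaI digestion and capillary electrophoresis. Induction fitted against DMSO.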
`COc1cc([C@@H]2c3cc4c(cc3[C@@H](O[C@@H]3O[C@@H]5CO[C@@H](C)O[C@H]5[C@H](O)[C@H]3O)[C@H]3COC(=O)[C@H]23)OCO4)cc(OC)c1O`: the compound was classed as inactive.

`C=C(C)[C@@H]1CC=C(C)C(=O)C1`: the call was inactive.

`Cc1ccc2c(c1)C(=O)OC2=O`: the compound was called inactive.

Regarding `COC(=O)c1cccnc1`, the call was inactive.

Take `CCCCCCCC(=O)OCCCCCC`: the call was inactive.

In the case of `N#Cc1ccc(CC(=O)c2cccc(C(F)(F)F)c2)cc1`, the concentration at half-maximal activity (AC50) was 26.4 µM (active).

Take `OCc1cccc(Oc2ccccc2)c1`: the call was inactive.

Regarding `CSc1c(Cl)c(Cl)c(Cl)c(Cl)c1Cl`, the half-maximal activity concentration (AC50) is 27.3 µM (active).

As for `CC(C)=CCCC(C)CC(=O)O` (stereo not drawn), the compound was called inactive.

On to `CCCCCCCCCCCC(=O)OC[C@@H](O)[C@H]1OC[C@H](O)[C@H]1O`, for which the call was inactive.

With `COS(=O)(=O)O`, the compound was called inactive.

Take `CCCCCCCCCCCCN1CCCCCC1=O`: the result was inactive.

As to `O=C1CCCC=CCCCCCCCCCC1`, the AC50 is 24.4 µM (active).

For `CCCSc1ccc2nc(NC(=O)OC)[nH]c2c1`, the compound was classed as inactive.

For `CCOC(=O)CN`, the compound was called inactive.

Consider `O=C(O)CCCCCCCCC(=O)O`, for which the compound was called inactive.

In the case of `CCc1cc(C(C)(C)C)c(O)c(C(C)(C)C)c1`, the half-maximal activity concentration (AC50) was 11.3 µM (active).

As to `NCCNc1cccc2ccccc12`, the outcome was inactive.

On to `CC(=O)O[C@H]1C[C@@H]2CC[C@@]1(C)C2(C)C`, for which the call was inactive.

For `CCCCC(CC)COC(=O)c1ccc(O)cc1` (stereo not drawn), the compound was called inactive.

Turning to `O=C(CS)OCCOC(=O)CS`, the result was inactive.

As to `C=Cc1ccncc1`, the result was inactive.

With `CCCCC1CCC(O)CC1` (stereo not drawn), the compound was called inactive.

As to `C=CCCC(=O)/C=C/C1C(C)=CCCC1(C)C` (stereo not drawn), the compound was called inactive.

Consider `C1CCOC1`, for which the outcome was inactive.

In the case of `O=C(O)CNc1ccccc1`, the outcome was inactive.

On to `CC1C2CC(CC2C2CCCC(O)C2)C1(C)C` (stereo not drawn), for which the compound was classed as inactive.

On to `C=CC(=C)CCCC(C)(C)OC(C)=O`, for which the compound was called inactive.

`C=CCOC(=O)CCCCCC`: the call was inactive.

As for `Cc1ncc[nH]1`, the compound was called inactive.

Consider `Cc1ccc(C)o1`, for which the outcome was inactive.

As for `CCOC(=O)CCc1ccccc1`, the compound was classed as inactive.

For `C=C(CC(=O)O)C(=O)O`, the compound was classed as inactive.

In the case of `CCCCOCC`, the outcome was inactive.

On to `ClC(c1ccccc1)(c1ccccc1)c1ccccc1`, for which the call was inactive.

For the compound `CC(C)NCC(O)COc1ccc(CC(N)=O)cc1` (stereo not drawn), the result was inactive.

For `N[C@@H](Cc1cc(I)c(Oc2cc(I)c(O)c(I)c2)c(I)c1)C(=O)O`, the compound was classed as inactive.

The next assay has as its target human Retinoid X Receptor beta (RXRb), RXRB (gene 6257) (UniProt P28702). The assay can be described thus: ATG_RXRb_TRANS: Attagene TRANS-FACTORIAL HepG2 Assay for human Retinoid X Receptor beta (RXRb) (AID 2283013). The procedure, abridged: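 HepG2 cells were transiently transfected with multiplexed GAL4-UAS reporters and a chimeric RXRb-Gal4 construct, then exposed for 24 h. Reporter mRNA was quantified by RT-PCR, FAM labeling, HpaI digestion and capillary electrophoresis; gain of signal was scored against DMSO.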
In the case of `COc1cc([C@@H]2c3cc4c(cc3[C@@H](O[C@@H]3O[C@@H]5CO[C@@H](C)O[C@H]5[C@H](O)[C@H]3O)[C@H]3COC(=O)[C@H]23)OCO4)cc(OC)c1O`, the outcome was inactive.

Take `C=C(C)[C@@H]1CC=C(C)C(=O)C1`: the result was inactive.

Consider `Cc1ccc2c(c1)C(=O)OC2=O`, for which the outcome was inactive.

On to `CCCCCCCC(=O)OCCCCCC`, for which the call was inactive.

Regarding `N#Cc1ccc(CC(=O)c2cccc(C(F)(F)F)c2)cc1`, the AC50 is 5.99 µM (active).

For the compound `OCc1cccc(Oc2ccccc2)c1`, the AC50 is 100 µM (active).

On to `CSc1c(Cl)c(Cl)c(Cl)c(Cl)c1Cl`, for which the AC50 is 2.96 µM (active).

As to `CC(C)=CCCC(C)CC(=O)O` (stereo not drawn), the outcome was inactive.

On to `CCCCCCCCCCCC(=O)OC[C@@H](O)[C@H]1OC[C@H](O)[C@H]1O`, for which the compound was classed as inactive.

In the case of `COS(=O)(=O)O`, the outcome was inactive.

In the case of `CCCCCCCCCCCCN1CCCCCC1=O`, the result was inactive.

Take `O=C1CCCC=CCCCCCCCCCC1`: the AC50 is 12.1 µM (active).

As for `CCCSc1ccc2nc(NC(=O)OC)[nH]c2c1`, the result was inactive.

For `CCOC(=O)CN`, the compound was classed as inactive.

As to `O=C(O)CCCCCCCCC(=O)O`, the result was inactive.

On to `CCc1cc(C(C)(C)C)c(O)c(C(C)(C)C)c1`, for which the AC50 is 0.325 µM (active).

On to `NCCNc1cccc2ccccc12`, for which the compound was classed as inactive.

Regarding `CC(=O)O[C@H]1C[C@@H]2CC[C@@]1(C)C2(C)C`, the compound was called inactive.

`CCCCC(CC)COC(=O)c1ccc(O)cc1` (stereo not drawn): the AC50 is 33.4 µM (active).

Turning to `O=C(CS)OCCOC(=O)CS`, the compound was classed as inactive.

Regarding `C=Cc1ccncc1`, the call was inactive.

As for `CCCCC1CCC(O)CC1` (stereo not drawn), the call was inactive.

Consider `C=CCCC(=O)/C=C/C1C(C)=CCCC1(C)C` (stereo not drawn), for which the AC50 was 25.2 µM (active).

For `C1CCOC1`, the outcome was inactive.

With `O=C(O)CNc1ccccc1`, the call was inactive.

Turning to `CC1C2CC(CC2C2CCCC(O)C2)C1(C)C` (stereo not drawn), the compound was called inactive.

Consider `C=CCOC(=O)CCCCCC`, for which the compound was called inactive.

As to `Cc1ccc(C)o1`, the compound was classed as inactive.

As to `CCOC(=O)CCc1ccccc1`, the compound was called inactive.

`C=C(CC(=O)O)C(=O)O`: the compound was classed as inactive.

As for `CCCCOCC`, the compound was classed as inactive.

Turning to `ClC(c1ccccc1)(c1ccccc1)c1ccccc1`, the call was inactive.

In the case of `CC(C)NCC(O)COc1ccc(CC(N)=O)cc1` (stereo not drawn), the result was inactive.

As for `N[C@@H](Cc1cc(I)c(Oc2cc(I)c(O)c(I)c2)c(I)c1)C(=O)O`, the concentration at half-maximal activity (AC50) was 69 µM (active).

In a further assay the target is human Thyroid Receptor alpha (THRa1), THRA (gene 7067) (UniProt P10827). Nature of the assay: ATG_THRa1_TRANS: Attagene TRANS-FACTORIAL HepG2 Assay for human Thyroid Receptor alpha (THRa1) (AID 2283014). The procedure, abridged:
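Reporter transcript induction, read by capillary electrophoresis of 6-FAM-labelled RT-PCR products, reflects activity of a transfected THRa1-Gal4 fusion in HepG2 liver cells. Cells were dosed for 24 h; activity was fitted in the positive direction against DMSO.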
Turning to `COC(=O)c1cccnc1`, the compound was called inactive.

For the compound `C=CC(=C)CCCC(C)(C)OC(C)=O`, the compound was called inactive.

Take `Cc1ncc[nH]1`: the compound was called inactive.

In a further assay the target is human Vitamin D Receptor (VDR), VDR (gene 7421) (UniProt P11473). Nature of the assay: ATG_VDR_TRANS: Attagene TRANS-FACTORIAL HepG2 Assay for human Vitamin D Receptor (VDR) (AID 2283022). The procedure, abridged:
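Steps: transfect HepG2 with GAL4-UAS-driven reporter constructs; dose compounds 24 h; isolate RNA, reverse-transcribe, PCR-amplify with 6-FAM-labelled primer extension and HpaI digestion; quantify fragments by capillary electrophoresis relative to DMSO.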
Consider `COc1cc([C@@H]2c3cc4c(cc3[C@@H](O[C@@H]3O[C@@H]5CO[C@@H](C)O[C@H]5[C@H](O)[C@H]3O)[C@H]3COC(=O)[C@H]23)OCO4)cc(OC)c1O`, for which the result was inactive.

On to `C=C(C)[C@@H]1CC=C(C)C(=O)C1`, for which the outcome was inactive.

With `Cc1ccc2c(c1)C(=O)OC2=O`, the compound was classed as inactive.

Turning to `CCCCCCCC(=O)OCCCCCC`, the call was inactive.

In the case of `N#Cc1ccc(CC(=O)c2cccc(C(F)(F)F)c2)cc1`, the call was inactive.

As to `OCc1cccc(Oc2ccccc2)c1`, the result was inactive.

Regarding `CSc1c(Cl)c(Cl)c(Cl)c(Cl)c1Cl`, the outcome was inactive.

Regarding `CC(C)=CCCC(C)CC(=O)O` (stereo not drawn), the result was inactive.

As for `CCCCCCCCCCCC(=O)OC[C@@H](O)[C@H]1OC[C@H](O)[C@H]1O`, the outcome was inactive.

As to `COS(=O)(=O)O`, the compound was classed as inactive.

For `CCCCCCCCCCCCN1CCCCCC1=O`, the call was inactive.

For `O=C1CCCC=CCCCCCCCCCC1`, the outcome was inactive.

Turning to `CCCSc1ccc2nc(NC(=O)OC)[nH]c2c1`, the compound was called inactive.

Take `CCOC(=O)CN`: the outcome was inactive.

Take `O=C(O)CCCCCCCCC(=O)O`: the call was inactive.

Take `CCc1cc(C(C)(C)C)c(O)c(C(C)(C)C)c1`: the outcome was inactive.

For the compound `NCCNc1cccc2ccccc12`, the call was inactive.

Turning to `CC(=O)O[C@H]1C[C@@H]2CC[C@@]1(C)C2(C)C`, the compound was called inactive.

In the case of `CCCCC(CC)COC(=O)c1ccc(O)cc1` (stereo not drawn), the call was inactive.

As for `O=C(CS)OCCOC(=O)CS`, the compound was called inactive.

For the compound `C=Cc1ccncc1`, the call was inactive.

`CCCCC1CCC(O)CC1` (stereo not drawn): the result was inactive.

Regarding `C=CCCC(=O)/C=C/C1C(C)=CCCC1(C)C` (stereo not drawn), the compound was called inactive.

On to `C1CCOC1`, for which the compound was classed as inactive.

Turning to `O=C(O)CNc1ccccc1`, the outcome was inactive.

With `CC1C2CC(CC2C2CCCC(O)C2)C1(C)C` (stereo not drawn), the compound was called inactive.

`C=CCOC(=O)CCCCCC`: the result was inactive.

As for `Cc1ccc(C)o1`, the compound was classed as inactive.

On to `CCOC(=O)CCc1ccccc1`, for which the call was inactive.

In the case of `C=C(CC(=O)O)C(=O)O`, the compound was classed as inactive.

As for `CCCCOCC`, the outcome was inactive.

In the case of `ClC(c1ccccc1)(c1ccccc1)c1ccccc1`, the result was inactive.

For the compound `CC(C)NCC(O)COc1ccc(CC(N)=O)cc1` (stereo not drawn), the call was inactive.

As for `N[C@@H](Cc1cc(I)c(Oc2cc(I)c(O)c(I)c2)c(I)c1)C(=O)O`, the compound was classed as inactive.

For the origin of these results see PubChem BioAssay (EPA / NIEHS).
